# Compound activity deposited in PubChem by National Center for Advancing Translational Sciences (NCATS).
# Mito fusion act: qHTS Assay for Small Molecule Inhibitors of Mitochondrial Division or Activators of Mitochondrial Fusion; S. cerevisiae fusion-defective mutant growth rescue, CellTiterGlo 48 h; Potency, µM (doses to about 46.1 µM), for the others: at the highest dose growth rescue (activation), most hits filed as activators; 320,000 compounds, 0.23% hits; AID 485298, 2010; further: % of control where 0% means no effect; nearly all actives have a fitted effect of over 45% in size
#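 Compounds are tested for their ability to restore growth of mitochondrial fusion-defective yeast strains at non-permissive 37C in YPEG medium over 48 hours. Viability is quantified by luciferase luminescence.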
# FUS suppressor: qHTS for Suppressors of FUS Proteinopathy: Primary screen using FUS-linked yeast assay; Potency, µM (series often up to 76.6 µM), actives largely listed as activators; S. cerevisiae FUS-expressing, growth rescue, OD600, 24 h; 390,000 compounds, 0.24% hits; AID 1347120, 2019;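 further: plate controls were DMSO vehicle for no effect and reference control for full effect; nearly all actives have a fitted effect of over 55% in size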
#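 Cultures pregrown in 2.5% raffinose medium are shifted to minimal medium containing 2% galactose to express toxic FUS. Compounds are tested at several concentrations. After 24hr at 30C, growth is quantified at 600 nm absorbance.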
# aSyn rescue: qHTS of alpha-syn Inhibitors; Yeast expressing alpha-synuclein, growth rescue, BacTiter-Glo, 24 h; Potency, µM (titrated, usually from 46.1 µM), for inactives: top-dose growth rescue (activation), usual class: activators; 370,000 compounds, 0.14% hits; further: % of control where 0% means no effect; nearly all actives have a fitted effect of over 65% in size
#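 Rescue of yeast growth: cells expressing toxic alpha-synuclein, induced in galactose at OD600 0.02, incubated with compound 24 h at 30 C. ATP luminescence quantified growth; inhibitors of toxicity appear as activators.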
# TDP-43 yeast inh: qHTS of TDP-43 Inhibitors; TDP-43 expressing yeast growth rescue, BacTiter-Glo, 24 h; Potency, µM (series often up to 46.1 µM), without a hit: top-dose growth rescue (activation), usual class: activators; AID 652104, 2013; 410,000 compounds, 1.8% hits; further: % of control where 0% means no effect; nearly all actives have a fitted effect of over 50% in size
#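 Growth rescue of TDP-43-toxic yeast measured as ATP luminescence (BacTiter-Glo). Cells grown to mid-log in raffinose, induced in galactose at OD600=0.02, exposed to compound 24 hr at 30 deg C.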
# Abeta rescue: qHTS for compounds that reverse cellular toxicity of Amyloid beta (A-beta) peptide in yeast: Primary Screen | Potency, µM (highest dose often 46.1 µM), usual class: activators | 410,000 compounds, 0.063% hits | yeast expressing A-beta42, growth rescue, OD600, 48 h; response scale: 0% DMSO, 100% iron-clioquinol control | AID 1347071, 2019; further: nearly all actives have a fitted effect of over 55% in size
#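 Growth rescue measured by 600 nm absorbance after 48 h yeast culture at 30 C with compound. Values normalized between DMSO and an equimolar ferric chloride plus clioquinol control.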
# * marks the source's active call; other numbers are inactive results; i = inactive; ? = inconclusive; . = not tested or not shown; ! = a repeat was not active; [ ] = dose if it differs, or a comment. This is a sample that favours compounds with a hit; in the whole collection about 2.2% have one here. The call rests on the fitted dose curve; in most records, active means well fitted curve in the direction sought with a large enough effect; inconclusive means small, poorly fitted or top-dose-only effect, or another doubt; inactive means no such curve, though single readings can be large; an effect the other way counts as inactive or inconclusive. Potency means the concentration at half of the fitted maximal effect.
SMILES,Mito fusion act,FUS suppressor,aSyn rescue,TDP-43 yeast inh,Abeta rescue
CN=C(Nc1cc(Cl)ccc1Cl)SC1CC(=O)N(c2ccc(C(=O)OC)cc2)C1=O (stereo not drawn),-11.9%,?,?,25.1µM*,?
O=C(CN1C(=O)COc2ccc(S(=O)(=O)NC3CCCC3)cc21)Nc1ccc(F)c(Cl)c1,.,20µM*,.,-3.6%,i
Cc1ccc(NC(=O)COc2ccccc2)cc1S(=O)(=O)N1CCCCCC1,22.1%,i,-3.9%,25.9%,i
Cc1nn(CCC(=O)N2CCN(c3ccccc3)CC2)c(C)c1S(=O)(=O)N1CCCC1,.,i,.,-2.1%,i
Cc1cc(C)nc(NC(=O)c2ccc(C)c([N+](=O)[O-])c2)n1,0.4%,i,12.5%,0.0%,i
Cc1cccc(-n2c(=O)c3c(c4cc(C)ccc4n3C)n(CC(=O)NCCC3=CCCCC3)c2=O)c1,.,i,.,3.9%,i
O=Cc1ccc(-c2cccc([N+](=O)[O-])c2)o1,6.2%,i,-6.9%,24.6%,i
O=C(Cc1ccccc1)Nc1cccc(N2C(=O)C=CC2=O)c1,-2.5%,.,2.2%,6.31µM*,i
CSc1nc(-c2ccccc2F)c(C#N)c(=O)n1C,9.2%,i,-0.8%,20µM*,i
Cc1ccc2ccc(C(Nc3ccccc3)c3ccc(Cl)cc3)c(O)c2n1 (stereo not drawn),.,i,?,5.62µM*,15.8µM*
CC(=O)Nc1ccc(OCc2cccc([N+](=O)[O-])c2)cc1,-11.6%,i,5.2%,?,i
COc1ccc(Cl)cc1NS(=O)(=O)c1cc(Cl)ccc1OC,-0.1%,i,-3.4%,13.4%,i
N#CC(c1ccc(Cl)nn1)c1ccc(Cl)cc1Cl (stereo not drawn),-5.7%,i,13.9%,12.6µM*,i
O=C1NC(=O)c2cc(NC(=O)C3CCCO3)ccc21 (stereo not drawn),1.1%,i,0.7%,21.6%,i
Cc1cccc(N2CCN(C(=O)Cn3c(C)c4cnn(-c5ccccc5)c(=O)c4c3C)CC2)c1C,.,?,.,20.6%,i
CCc1ccc(-c2nc(CS(=O)CC(=O)NCCc3ccc(Cl)cc3)c(C)o2)cc1 (stereo not drawn),.,i,.,18.7%,i
Cc1ccc(-n2c(SCC(=O)c3ccc(O)c(O)c3)nnc2-c2ccccc2)cc1,.,7.94µM*,.,.,.
COc1cccc(-n2nnnc2SCC(=O)Nc2ccccc2OC)c1,1.0%,i,0.8%,15.3%,i
Cc1cc(C)nc(SCC2COc3ccccc3O2)n1 (stereo not drawn),-1.7%,i,9.3%,14.1µM*,i
CC1(c2cc([N+](=O)[O-])cc([N+](=O)[O-])c2)CC(C)(C)N(C(=O)c2ccccc2)c2ccccc21 (stereo not drawn),-5.1%,i,-15.4%,25.1µM*,i
CC(C)(C)c1ccc(-c2noc(CCC(=O)NC3CC3)n2)cc1,.,i,.,.,.
Oc1ccc2ccccc2c1C=NN1CCN(Cc2ccc(Cl)cc2)CC1,.,i,.,.,.
COc1ccc(Nc2nc(C)c3ccccc3n2)cc1,1.0%,i,0.7%,0.0%,i
Nc1ncnc(Oc2cccc(C(F)(F)F)c2)c1[N+](=O)[O-],0.8%,i,-3.5%,12.6µM*,i
Cc1ccc(N(CC(=O)N2CCN(c3cc(C)ccc3C)CC2)S(=O)(=O)c2c(C)nn(C)c2C)cc1,.,?,.,35.5µM*,i
SMILES,Mito fusion act,FUS suppressor,aSyn rescue,TDP-43 yeast inh,Abeta rescue
O=C(c1cc(S(=O)(=O)N2CCN(c3ccccc3)CC2)ccc1Cl)N1CCCCCCC1,14.1µM*,i,16.6%,6.9%,i
CCOC(=O)N1CCN(S(=O)(=O)c2ccc(OC)c3ccccc23)CC1,-5.1%,i,-0.2%,12.6µM*,?
CCOCCCNC(=S)N1CCN(c2nc(-c3ccc(F)cc3)cs2)CC1,-1.7%,i,4.4%,25.1µM*,?
COc1ccc(NC(=O)c2nc(SC)ncc2Cl)cc1,-2.1%,i,0.9%,20µM*,i
O=C(NC(=S)N1CCN(c2ccc([N+](=O)[O-])cc2Cl)CC1)c1ccco1,?,.,-4.5%,-2.0%,i
COC(=O)c1ccc2nc3c(cc2c1)[C@@H]1CCN2C(=O)CCC[C@H](C3)[C@H]12,.,i,-0.8%,16.7%,i
CN(N=Cc1ccccc1O)c1ccc2ccccc2n1,.,i,-15.5%,-2.0%,i
O=C(Nc1ccc(OC(F)F)cc1)c1nc(SCc2ccccc2F)ncc1Cl,.,.,1.6%,.,.
O=C(Nc1cc(F)ccc1F)c1ccc2c(c1)nnn2C1CCCC1,.,i,.,11.6%,i
COc1cccc(NC(=O)c2ccccc2OCC(=O)Nc2ccc(Br)cc2)c1,.,.,-15.8%,.,.
COc1ccc(C(=O)OC(C)C(=O)NC(C)CCc2ccccc2)c(OC)c1 (stereo not drawn),11.2µM*,i,4.5%,-34.1%,i
COC(=O)C1=C(C)N(Cc2ccccc2)C(=S)N[C@H]1c1cccc(F)c1,12.7%,?,?,11.2µM*,i
CCCCOc1ccc(C(=O)NCCS(=O)(=O)N2CCN(c3ccccc3OC)CC2)cc1,.,?,.,12.6µM*,?
Cc1[nH]c2ccccc2c1/C=N/NC(=O)c1cccc([N+](=O)[O-])c1,-5.4%,i,-2.2%,0.0%,i
c1ccc2c(c1)OCC(c1csc3ncnc(N4CCCC4)c13)O2 (stereo not drawn),-12.0%,i,7.6%,22.4µM*,i
CC(=O)Nc1ccc(C=CC=Cc2cccc([N+](=O)[O-])c2)cc1,.,.,-51.5%,14.1µM*,i
O=C(Oc1ccc(=O)n(-c2ccccc2)n1)c1ccc(F)cc1,0.1%,i,2.5%,22.4µM*,i
O=C(Oc1ccc(=O)n(-c2ccccc2)n1)c1ccc(Cl)cc1,2.7%,i,-6.6%,?,i
CCc1ccc(NC(=O)CC2C(=O)N(c3cccc(C)c3)C(=O)N2CCC(C)C)cc1 (stereo not drawn),.,?,.,-12.4%,i
S=C(NCc1ccccc1)C(=S)NCc1ccccc1,.,i,-31.2%,18.8%,8.91µM*
C[C@H](O)[C@@H]1CN2CCc3c([nH]c4c(-c5ccccc5)cccc34)[C@@H]2C[C@@H]1N(C)CC1CCCCC1,.,i,.,.,.
CC(=O)c1c(C)[nH]c2ccc(OCC(O)CNCCc3ccccc3)cc12 (stereo not drawn),.,.,4.9%,.,.
COc1ccc(CC(=O)OCC(=O)NC(=O)NC23CC4CC(CC(C4)C2)C3)cc1,2.0%,i,12.9%,22.8%,?
Cc1ccc(N2CCN(C(=O)C3CCN(c4ncnc5c4nc4n5CCCCC4)CC3)CC2)c(C)c1,.,i,.,17.1%,i
CCOc1ccc(CCNC(=O)c2[nH]c3cc(OC)ccc3c2Sc2ccccc2)cc1OCC,.,i,.,3.6%,i
COc1ccc(N2CCN(C(=O)c3ccc(N(C)S(=O)(=O)c4ccc(C)cc4)cc3)CC2)cc1,10.3%,?,1.8%,12.6µM*,i
